Inconclusive results are not listed. Activity calls are given as the source filed them. The call rests on the fitted dose curve; in most records, active means well fitted cell-killing curve with a large enough effect; inconclusive means small, poorly fitted or top-dose-only effect, or effect the other way; inactive means no such curve, though single readings can be large or run the other way. *1 amine or outer side, *2 acyl side, *3 side chain or, on linkers, in order; H or OH if unused. Where a SMILES comes first, the peptide text is derived from it. Bridges are numbered along the chain shown (N, C = ends). Roman numbers before positions name the chains, in order. [ ]: non-standard residue; d: D form. Actinocin(9to1) = Cc1c2oc3c(C)ccc(C(=O)[*:1])c3nc-2c(C(=O)[*:2])c(N)c1=O; NMeV = CN[C@H](C(=O)O)C(C)C; Sar = CNCC(=O)O
Tested on: HeLa
Experiment: Confirmatory qHTS for gynecologic anti-cancer compounds from libraries of approved drugs and bioactive compounds; further: nearly all actives have a fitted effect of over 55% in size
Conditions: gynecologic cancer cell panel viability, ATPlite luminescence, 48 h; series mostly up to 57.6 µM
In short: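 Viability is measured as ATP-dependent luciferase light using ATPlite, read 15 min after reagent addition at room temperature. Compounds, in DMSO, span 57.5 uM down to 0.977 nM over 11 threefold steps for 48 h.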
Potency means the concentration at half of the fitted maximal effect.

Row | SMILES | Potency
1 | CC(Oc1ccc2[nH]nc(/C=C/c3cnn(CCO)c3)c2c1)c1c(Cl)cncc1Cl (configuration not stated) | 172 nM (active)
2 | COc1cc(-c2nn(C3CCC(N4CCN(C(C)=O)CC4)CC3)c3ncnc(N)c23)ccc1NC(=O)c1cc2ccccc2n1C (configuration not stated) | 30600 nM (active)
3 | CNC(=O)c1ccccc1Sc1ccc2c(/C=C/c3ccccn3)n[nH]c2c1 | 3060 nM (active)
4 | Nc1nc(=S)c2[nH]cnc2[nH]1 | 2430 nM (active)
5 | Nc1ccccc1NC(=O)c1ccc(CNC(=O)OCc2cccnc2)cc1 | 4320 nM (active)
6 | COc1cc2c(c(OC)c1OC)-c1ccc(OC)c(=O)cc1[C@@H](NC(C)=O)CC2 | 178 nM (active)
7 | Cn1cc(-c2ccc3ncc(Cc4ccc5ncccc5c4)n3n2)cn1 | inactive
8 | O=c1c(-c2ccc(O)cc2)coc2cc(O)cc(O)c12 | 12200 nM (active)
9 | CC[C@]1(O)C[C@@H]2CN(CCc3c([nH]c4ccccc34)[C@@](C(=O)OC)(c3cc4c(cc3OC)N(C)[C@H]3[C@@](O)(C(=O)OC)[C@H](OC(C)=O)[C@]5(CC)C=CCN6CC[C@]43[C@@H]65)C2)C1 | 122 nM (active)
10 | Cc1nc(NC(=O)N2CCCC2C(N)=O)sc1-c1ccnc(C(C)(C)C(F)(F)F)c1 (configuration not stated) | 19300 nM (active)
11 | Cc1nc(N)nc(N)c1-c1ccc(Cl)c(Cl)c1 | 3060 nM (active)
12 | Cc1ccc(C(=O)N(CCCN)C(c2oc3cc(Cl)ccc3c(=O)c2Cc2ccccc2)C(C)C)cc1 (configuration not stated) | 13.7 nM (active)
13 | NC(=O)c1cccc2cn(-c3ccc([C@@H]4CCCNC4)cc3)nc12 | inactive
14 | CCCS(=O)c1ccc2nc(NC(=O)OC)[nH]c2c1 (configuration not stated) | 24300 nM (active)
15 | CCN1CCN(Cc2ccc(-c3cc4c(NC(C)c5ccccc5)ncnc4[nH]3)cc2)CC1 (configuration not stated) | 30600 nM (active)
16 | CS(=O)(=O)c1ccc(C(=O)Nc2ccc(Cl)c(-c3ccccn3)c2)c(Cl)c1 | inactive
17 | CN(NC(=O)CC(=O)NN(C)C(=S)c1ccccc1)C(=S)c1ccccc1 | 122 nM (active)
18 | CCS(=O)(=O)c1cccc(-c2cc(C(=O)NC3CCN(C)CC3)c(C)c3[nH]c4ncc(C)cc4c23)c1 | 476 nM (active)
19 | COc1ccc(OC)c(-c2nnc3ccc(-c4ccc(OC)c(O[C@@H]5CCOC5)c4)nn23)c1 | 5440 nM (active)

Row | SMILES | Potency
20 | COc1ccc(-c2nc3ccc(C4=NNC(=O)CC4C)cc3[nH]2)cc1 (configuration not stated) | 19300 nM (active)
21 | O=C1c2c(O)ccc(O)c2C(=O)c2c(NCCNCCO)ccc(NCCNCCO)c21 | 2430 nM (active)
22 | Nc1nc(Cl)nc2c1ncn2C1OC(CO)C(O)C1F (configuration not stated) | inactive
23 | Cc1nc(N)ncc1-c1nc(N2CCOCC2)c2sc(C(C)(C)O)cc2n1 | 1720 nM (active)
24 | Cc1c2oc3c(C)ccc(C(=O)N[C@@H]4C(=O)N[C@H](C(C)C)C(=O)N5CCC[C@H]5C(=O)N(C)CC(=O)N(C)[C@@H](C(C)C)C(=O)O[C@@H]4C)c3nc-2c(C(=O)N[C@@H]2C(=O)N[C@H](C(C)C)C(=O)N3CCC[C@H]3C(=O)N(C)CC(=O)N(C)[C@@H](C(C)C)C(=O)O[C@@H]2C)c(N)c1=O (I: T[dV]P[Sar][NMeV] / II: T[dV]P[Sar][NMeV]; ester I:1-I:C, II:1-II:C; linker I:N-II:N via Actinocin(9to1)) | 863 nM (active)
25 | CC(=O)Nc1cccc(-n2c(=O)n(C3CC3)c(=O)c3c(Nc4ccc(I)cc4F)n(C)c(=O)c(C)c32)c1 | inactive
26 | O=c1[nH]c(=O)n([C@H]2C[C@H](O)[C@@H](CO)O2)cc1F | 2430 nM (active)
27 | O=C(O)c1ccc(Nc2ncc3c(n2)-c2ccc(Cl)cc2C(c2c(F)cccc2F)=NC3)cc1 | 7690 nM (active)
28 | CCS(=O)(=O)N1CCN(c2ccc(Nc3ncc(C(N)=O)c(NC4CC4)n3)cc2)CC1 | 4850 nM (active)
29 | CCC1C(=O)N(C)c2cnc(Nc3ccc(C(=O)NC4CCC(N5CCN(CC6CC6)CC5)CC4)cc3OC)nc2N1C(C)C (configuration not stated) | 38.5 nM (active)
30 | O=C(NOCC1CC1)c1ccc(F)c(F)c1Nc1ccc(I)cc1Cl | 9680 nM (active)
31 | Nc1ccc(C(=O)Nc2cccc(-c3nc(N4CCOCC4)c4oc5ncccc5c4n3)c2)cn1 | 7690 nM (active)
32 | CC(C)c1nn(-c2c(Cl)cccc2Cl)c2nc(Cc3ccc(OCCO)cc3)[nH]c(=O)c12 | 122 nM (active)
33 | COC(C(=O)N1Cc2[nH]nc(NC(=O)c3ccc(N4CCN(C)CC4)cc3)c2C1)c1ccccc1 (configuration not stated) | 243 nM (active)
34 | CC[C@]1(O)C[C@H]2CN(CCc3c([nH]c4ccccc34)[C@@](C(=O)OC)(c3cc4c(cc3OC)N(C=O)[C@H]3[C@@](O)(C(=O)OC)[C@H](OC(C)=O)[C@]5(CC)C=CCN6CC[C@]43[C@@H]65)C2)C1 | 273 nM (active)
35 | COc1c(C)c2c(c(O)c1C/C=C(\C)CCC(=O)OCCN1CCOCC1)C(=O)OC2 | 2430 nM (active)
36 | CC(C)C[C@H](NC(=O)[C@@H](NC(=O)c1cccc(-c2ccccc2)n1)[C@@H](C)O)B(O)O | 24300 nM (active)
37 | Cc1cnc(Nc2ccc(OCCN3CCCC3)cc2)nc1Nc1cccc(S(=O)(=O)NC(C)(C)C)c1 | 3850 nM (active)

— PubChem BioAssay AID1345085 (National Center for Advancing Translational Sciences (NCATS), 2018)
